Assay results reported in paper PMC7819943, “Rice protein-binding microarrays: a tool to detect cis-acting elements near promoter regions in rice”.
In all, about 35,000 sequences were measured (“fluorescence intensity (a.u.)”: median about 10,000, highest 2% from about 52,000 on). The sample as a whole holds a higher share of the highest values than the screen did.

biological target: T1, OsWOX13 (Oryza sativa, UniProt Q5QMM3 1-267); experiment: protein-binding microarray (RPBM); PBS, 2% BSA, 51.3 ng/ul salmon testes DNA, 50 uM zinc acetate, 200 nM TF, 25 C, 1 h; high values mean tight binding; conditions: protein: recombinant; tags: N-terminal polyhistidine and DsRed monomer fusion (pET32a); label: CyDye5-dUTP incorporated in the synthesized complementary strand; 3' TTTTT single-stranded linker to array surface; dsDNA, one strand shown
T1 sequence: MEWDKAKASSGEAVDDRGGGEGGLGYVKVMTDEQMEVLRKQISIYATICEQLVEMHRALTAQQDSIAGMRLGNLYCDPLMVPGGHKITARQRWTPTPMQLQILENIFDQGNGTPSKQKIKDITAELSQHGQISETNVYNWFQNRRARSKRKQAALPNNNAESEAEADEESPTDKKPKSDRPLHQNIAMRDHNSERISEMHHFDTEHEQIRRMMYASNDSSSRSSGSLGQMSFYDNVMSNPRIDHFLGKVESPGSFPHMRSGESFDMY
How it was run: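 A custom Agilent array was converted to double-stranded form by primer extension with Cy5-dUTP and blocked with 2% BSA. Protein at 200 nM in PBS with 2% BSA, salmon testes DNA and 50 µM zinc acetate was applied for 1 h at 25 °C, followed by washing. The proteins were polyhistidine–DsRed N-terminal fusions of transcription factors, expressed in E. coli BL21-CodonPlus and Ni–NTA-purified. The binding signal is per-feature fluorescence intensity (arbitrary units) from an Axon 4000B scanner.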

Sequence	binding signal
TTGTAAAATTATATTTATTTAAGATGAAGGGAGTACTATCCGGAGTCACCTAGTGCAG	4920 fluorescence intensity (a.u.)
CTCCACTAATCTAAAATTTGTTTAATGGATCATTGCATCACGGAGTCACCTAGTGCAG	16000 fluorescence intensity (a.u.)
ATTAATTGATGCTTTGCTTGATTACTTGAGTCAGATCCAGCGGAGTCACCTAGTGCAG	63200 fluorescence intensity (a.u.)
ATAATGGCATAATTTAAATTTTACAAAATACTTATGACACCGGAGTCACCTAGTGCAG	12600 fluorescence intensity (a.u.)
GAAATTGAAGATGATGTGACTGAAAAGTTGTGTATATGACCGGAGTCACCTAGTGCAG	17200 fluorescence intensity (a.u.)
ACTAATTAGACTTAAAAGATTTGTCTCATGATTTACTCCCCGGAGTCACCTAGTGCAG	56300 fluorescence intensity (a.u.)
GGTGATTTGATTCAAATTCAATCCGATCCTTTGTTGGTTTCGGAGTCACCTAGTGCAG	53400 fluorescence intensity (a.u.)
GAATAACAGACATATCATATTTGTTGCCTCCTGGTGGCTACGGAGTCACCTAGTGCAG	7840 fluorescence intensity (a.u.)
CGAAATTATAATGATTAAACAAAATTGATCGATATAACTACGGAGTCACCTAGTGCAG	41000 fluorescence intensity (a.u.)
TTGTATTTGTTAATGGAATGCTGATTGGTGCACAGCAAACCGGAGTCACCTAGTGCAG	29900 fluorescence intensity (a.u.)
GTTTTATTCTGATTAAATTAAATGCCACAGGGACATTGTCCGGAGTCACCTAGTGCAG	9600 fluorescence intensity (a.u.)
TTCCAACCAATCATAACCCAATAAGAGCAAAATGGAAAACCGGAGTCACCTAGTGCAG	4060 fluorescence intensity (a.u.)
CAACTAAACTTTTAATTTTAGCATAAACTAAACAGACCCACGGAGTCACCTAGTGCAG	5430 fluorescence intensity (a.u.)
TTGAGTCTAATTAGTCCATGATTAGCCATAAGTGCTACAGCGGAGTCACCTAGTGCAG	30600 fluorescence intensity (a.u.)
ATATAATAGCTAATCAAACACTAGTCCGAAGACGTAGTATCGGAGTCACCTAGTGCAG	21700 fluorescence intensity (a.u.)
ATCCATGTAAATTAACTCATCCAATGTGACAGCACGACGCCGGAGTCACCTAGTGCAG	8800 fluorescence intensity (a.u.)
TAAGACTAATTATTCTTTTAGTAATAGACGACGTACTCGCCGGAGTCACCTAGTGCAG	22300 fluorescence intensity (a.u.)
TTGTCCATCACAATTGCTAATTAACTAAGACACCCTTCCTCGGAGTCACCTAGTGCAG	21100 fluorescence intensity (a.u.)
ATCGTAATAGAATATGTCACATTCGGTTTTGGCTCAAGTTCGGAGTCACCTAGTGCAG	5710 fluorescence intensity (a.u.)
TAAATTGACATGATTAATTGAAACCACGCCATTCAGCAATCGGAGTCACCTAGTGCAG	65500 fluorescence intensity (a.u.)
AGGAATATATATAATTTACAAATAACTAAAATTTGATATTCGGAGTCACCTAGTGCAG	4110 fluorescence intensity (a.u.)
TAGCTAATTTGCACCCACATGCATGTGCTTCGAGTAGTTACGGAGTCACCTAGTGCAG	7070 fluorescence intensity (a.u.)
TATCACTAATAATTTAGCTCAGTTTGACAAGACGGATATCCGGAGTCACCTAGTGCAG	4380 fluorescence intensity (a.u.)
CACCAATTTGATTGTTTTATTATTTTAAATCTTCAGTACTCGGAGTCACCTAGTGCAG	14200 fluorescence intensity (a.u.)

Sequence	binding signal
GTAGATAGATGGCACATTGGCAGTGATGGCTGTGTACAGTCGGAGTCACCTAGTGCAG	8260 fluorescence intensity (a.u.)
CGTTGATTATTGCGATCGAAACCGTCTCATATAATTTTGCCGGAGTCACCTAGTGCAG	52500 fluorescence intensity (a.u.)
AGTAAATTGGTGTATGATTAGATTAACATGTTAAATGTATCGGAGTCACCTAGTGCAG	53500 fluorescence intensity (a.u.)
TAGTTTGTGATTGATTTGTCGACATCTGGAGGCGTCATGCCGGAGTCACCTAGTGCAG	58400 fluorescence intensity (a.u.)
TTAGATTGGGACAGTACGTAGGAATTGGTTGATTTCCGGGCGGAGTCACCTAGTGCAG	16300 fluorescence intensity (a.u.)
CCCTAGACAGATCAGCTTTGGTGTCTTGGTGGTTGTTGTCCGGAGTCACCTAGTGCAG	5440 fluorescence intensity (a.u.)
GCTAATCATAGACTAATTAGACTCAAAAGATTAGTCTCGCCGGAGTCACCTAGTGCAG	52800 fluorescence intensity (a.u.)
CTCCAATTCATCTATAATCAATCTAATAGCCAATTCATACCGGAGTCACCTAGTGCAG	5900 fluorescence intensity (a.u.)
ATAATGGGAAATGGAGGGTGGGATTGGGATTAGAAAATGACGGAGTCACCTAGTGCAG	3290 fluorescence intensity (a.u.)
GTTTTCCTAATTAATTGCTAGCTCGATTTGCTCGGTGATCCGGAGTCACCTAGTGCAG	29900 fluorescence intensity (a.u.)
ATTTTCTCAATTTATCTCACTCATATAAACTCCAAATTGGCGGAGTCACCTAGTGCAG	6170 fluorescence intensity (a.u.)
GTGTAATTACACTATAATTGCACTATAATTATATCTGTCACGGAGTCACCTAGTGCAG	61500 fluorescence intensity (a.u.)
GATAGATAGATAGATAGATAGATAGATTTGTTGGCTGTGTCGGAGTCACCTAGTGCAG	63500 fluorescence intensity (a.u.)
ACAATCTTATAGCTAATTTATTATATATGTTAGCTTTAAGCGGAGTCACCTAGTGCAG	4320 fluorescence intensity (a.u.)
CTTGATTGACGACCATCTCGTGGTTACCAATTCCATCACCCGGAGTCACCTAGTGCAG	60000 fluorescence intensity (a.u.)
GCACCGTTGATGAAATTGCCGTTAGAATTTCGATCATCCCCGGAGTCACCTAGTGCAG	4810 fluorescence intensity (a.u.)
GAATATTAAACTTCCAAAACAGGTCCAAAGCTATGTTCTTCGGAGTCACCTAGTGCAG	57500 fluorescence intensity (a.u.)
TAAGATAAATTAATTGGTAACCTTGTATGTCCATAAGGGTCGGAGTCACCTAGTGCAG	45400 fluorescence intensity (a.u.)
TCTTGTAATTATTCTATGTTTAATACTCTAAATTAGCATCCGGAGTCACCTAGTGCAG	20000 fluorescence intensity (a.u.)
TCTAATTTATTAGAGCGCCACATGACGGCTTGAGAGCGTTCGGAGTCACCTAGTGCAG	19200 fluorescence intensity (a.u.)
GAGAGATGATGGGCTGGTTTGGTTTGAGGCCTAAATTAGGCGGAGTCACCTAGTGCAG	3660 fluorescence intensity (a.u.)
CAATGCTTGCTTGATTGGGAGCGCGTCGTCGAGGGCGTCGCGGAGTCACCTAGTGCAG	14400 fluorescence intensity (a.u.)
AACAATTGACAAACTGATTCTGCTCGCCTCTGTCCCCTTTCGGAGTCACCTAGTGCAG	46800 fluorescence intensity (a.u.)
CCCAAACGCCCTGAAATCAAATTGAATATTCCAATTTGCACGGAGTCACCTAGTGCAG	4630 fluorescence intensity (a.u.)
